Laboratory results: ChEMBL document CHEMBL4296182, “CO-ADD screening of NIH NCI Diversity Set V”

What follows are compounds tested on Staphylococcus aureus (assay: Antibacterial activity against Staphylococcus aureus MRSA ATCC 43300 (CO-ADD:GP_020); MIC in CAMBH media using NBS plates, by Resazurin F(560/590)). Details: Concentration 20 uM, ASSAY_TEST Inhibition of Bacterial Growth, detection method Resazurin, Fluorescence (ex560/em590), MEDIA CAMHB, plate type 384well, CORNING #3640, time 18 hr.
Type: functional

SMILES	Inhibition [%]
Oc1ncnc(CN2CCCCC2)c1O	7.4
CCOC(=O)Cc1cc(O)c2cc(C)ccc2n1	11.68
Sc1nc2c[nH]c(S)nc-2n1	21.94
O=C(O)c1ccc(N2CCCCC2)cc1O	7.99
NC(CC(=O)Nc1cc(C(F)(F)F)ccc1Cl)=NO	9.76
Cc1c(O)ccc2c(O)c(NC(=O)c3ccc4c(c3)CCC(C)(C)O4)c(=O)oc12 [CYCLONOVOBIOCIC ACID]	10.86
CS(=O)(=O)O.Cc1cc2c(cc1[N+](=O)[O-])NC(CNC(C)C)CC2 (stereo not given)	12.97
O=C(O)CSc1ccc(NC(=O)Nc2ccccc2F)cc1	18.21
O=C(O)c1ccccc1-n1c2ccccc2c2ccccc21	10.38
C#CCNc1ccc(C(=O)OCC)cc1	7.69
CCOC(=O)N1C/C(=C\c2ccccc2)C(=O)/C(=C/c2ccccc2)C1	10.93
CC(C)(C)NC1=NCCNC(c2ccccc2)=C1.CS(=O)(=O)O	-3.88
Nc1ccccc1C(=O)Nc1ccc(Cl)cc1Cl	13.76
CN(c1cccnc1)c1[nH]cnc2nncc1-2	-13.03
O=C(c1ccccc1)c1ccccc1C(=O)c1ccccc1	16.85
c1ccc(-n2nnnc2-c2cccc3ccccc23)cc1	11.74
CN1N=C/C(=C/NC(N)=O)C1=O	-2.54
CCCCC(=O)N1CCCC(C)C1 (stereo not given)	12.48
CN(C)S(=O)(=O)Nc1ccccn1	6.72
Nc1ncnc2c1ncn2C1C=C(CO)C(O)C1O (stereo not given)	4.94
